High-throughput results (PubChem BioAssay)
rat GALR2 agon: activates the rat galanin receptor 2 | actives 0.5% (n = 16,000) | cell-based GALR2 agonist screen | O08726 | activation, % at 10 µM; in the data active = activation above about 15%
S1P1 agonist: activates the human S1P1 receptor; activation, % at 4.5 µM; actives 1.5% (n = 16,000); P21453; S1P1 agonist cell-based reporter assay; in the data active = activation above about 80%
TLR4-MyD88 inh: inhibitors of human TLR4-MyD88 binding; O00206; Cell-based TLR4-MyD88 binding inhibition assay; inhibition, % at 10 µM; actives 0.06% (n = 16,000); AID 811; in the data active = inhibition above about 45%
Target sequence (O00206 whole entry, looked up): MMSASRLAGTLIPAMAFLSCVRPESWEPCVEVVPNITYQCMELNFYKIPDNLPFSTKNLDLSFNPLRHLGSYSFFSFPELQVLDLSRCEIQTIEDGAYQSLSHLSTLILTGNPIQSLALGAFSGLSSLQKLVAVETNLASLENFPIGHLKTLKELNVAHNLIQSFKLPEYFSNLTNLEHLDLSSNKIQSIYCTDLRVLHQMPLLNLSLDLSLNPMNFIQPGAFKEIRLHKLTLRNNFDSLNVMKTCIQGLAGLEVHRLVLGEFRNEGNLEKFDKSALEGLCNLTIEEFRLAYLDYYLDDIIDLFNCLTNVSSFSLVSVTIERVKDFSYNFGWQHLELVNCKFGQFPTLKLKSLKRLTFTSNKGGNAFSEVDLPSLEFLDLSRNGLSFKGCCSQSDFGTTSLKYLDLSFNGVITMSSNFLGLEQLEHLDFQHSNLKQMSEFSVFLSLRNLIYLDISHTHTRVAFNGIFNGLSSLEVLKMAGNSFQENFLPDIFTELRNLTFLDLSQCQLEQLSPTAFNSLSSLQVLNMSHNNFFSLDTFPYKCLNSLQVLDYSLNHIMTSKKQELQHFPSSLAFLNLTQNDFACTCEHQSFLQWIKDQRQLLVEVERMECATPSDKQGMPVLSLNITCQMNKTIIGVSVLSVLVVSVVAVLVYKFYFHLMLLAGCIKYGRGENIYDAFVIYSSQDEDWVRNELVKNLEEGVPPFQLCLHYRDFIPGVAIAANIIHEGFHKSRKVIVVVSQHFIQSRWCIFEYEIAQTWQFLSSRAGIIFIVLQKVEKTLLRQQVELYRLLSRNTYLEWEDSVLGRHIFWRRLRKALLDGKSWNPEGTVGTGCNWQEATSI
* hit, by the source's call; . = no result given. Only some compounds are listed: those with a hit (about 1.8% of all), similar ones and a draw of the others.

SMILES	rat GALR2 agon	S1P1 agonist	TLR4-MyD88 inh
Cc1csc(-c2nc(-c3ccc(C(F)(F)F)cc3)no2)c1	-7	86*	1
C#CCOC(=O)Nc1cnc(Oc2c(Cl)cccc2Cl)c(C(F)(F)F)c1	-10	99*	1
Cc1ccc(S(=O)(=O)NC(=O)NCCCN2CCN(Cc3c(F)cccc3Cl)CC2)cc1	-2	-19	-1
Cn1c(=O)c2c(nc(N=Nc3c(O)[nH]c4cc(Br)ccc34)n2C)n(C)c1=O	-6	15	9
O=C(/C(=C\C(=O)c1ccco1)c1ccccc1)c1ccccc1	-4	7	1
Cn1nc(C(C)(C)C)cc1C(=O)O/N=C(\N)c1ccccc1	-1	72	-13
N#Cc1c(Cl)c(Cl)c(Cl)c(Cl)c1C#N	-16	110*	-22
Cc1c(C(=O)CC#N)sc2ccc(Cl)cc12	-7	-8	4
O=C(NC(=S)Nc1ccc2c(c1)OCCO2)c1ccccc1	-3	6	-3
N/C(=N\OC(=O)c1cccc(C(F)(F)F)c1)c1cnccn1	3	9	-3
COC(=O)c1c(-c2c(Cl)cccc2Cl)noc1NC(=O)NN(C)C	-9	-1	-5
Cc1nn(C)c(Sc2ccc(C(F)(F)F)cn2)c1[N+](=O)[O-]	-8	-8	-5
CC1(C)CCc2cc(CN3CCN(c4ccc(F)cc4)CC3)ccc2O1	-5	9	-1
CC12CCC(C1)C(C)(C)C2NS(=O)(=O)c1ccc(C#N)cc1 (stereo unspecified)	-5	-2	-1
O=C(Cn1nnc(N2CCOCC2)n1)NNC(=S)Nc1cccc(C(F)(F)F)c1	-8	0	-4
O=C(c1ccc2c(c1)CCC2)C1CCC1	46*	-8	.
O=C1CC(c2ccc(NC(=O)C(F)(F)F)cc2)C(=O)N1c1ccc(OC(F)(F)F)cc1 (stereo unspecified)	-7	6	-8
O=C1c2ccccc2S(=O)(=O)N1CC1CC1	-9	-15	-3
CCCCCC[n+]1ccccc1/C=C/c1ccc(N(C)C)cc1	-14	113*	64*
CCCCCc1cnc(-c2ccc(C#N)cc2)nc1	-6	74	13
O=C(CSc1nc2ccccc2c(=O)[nH]1)c1cc2ccccc2o1	-4	92*	-4
O=C(CO/N=C/c1ccc(Cl)cc1Cl)NNC(=S)Nc1cc(Cl)ccc1Cl	-4	86*	0
CN(N)C(=S)NC(C)(C)C	-4	5	4
Cc1nnsc1C(=O)NC1CCN(Cc2ccccc2)CC1	-5	-4	8
O=C1NCCN1CCNS(=O)(=O)c1ccc(S(=O)(=O)c2ccccc2)s1	5	84*	16
SMILES	rat GALR2 agon	S1P1 agonist	TLR4-MyD88 inh
N/C(COc1ccc(C2=NCCS2)cc1)=N\O	-8	-13	.
CSc1ccc(C(F)(F)F)cc1NC=C(C#N)C#N	-9	89*	-2
CCN(c1ccccc1)S(=O)(=O)c1cc([N+](=O)[O-])ccc1N	-7	100*	1
N#Cc1c(Cl)cccc1-n1cccc1	-7	0	-5
O=C(Nc1ccccc1-c1nc(-c2ccc(Cl)cc2)no1)C(F)(F)F	-6	20	-6
Cc1ccc(Cn2nc(C(=O)O/N=C(\N)c3ccccc3)cc2C)cc1	-9	100*	-13
CSc1nccc(-c2ccc(S(=O)(=O)Nc3cc(C(F)(F)F)cc(C(F)(F)F)c3)s2)n1	-5	88*	-7
Cc1csc2ncnc(NCCc3ccc(Cl)cc3)c12	-8	102*	-2
CNC(=O)NC(=O)CSc1nnc(-c2ccccc2)o1	-6	-9	9
O=C(Nc1ccccc1N1CCOCC1)c1cc2ccccc2oc1=O	-5	3	-2
O=C(/C(=C\c1ccccc1)n1ccnc1)c1ccccc1OCc1ccccc1	-9	121*	-1
CCOC(CC(=O)NNC(=S)NC)OCC	-6	4	2
Cc1c(N=NC2=C(O)CC(C)(C)CC2=O)cc2c(c1[N+](=O)[O-])C(C)(C)CC2(C)C	-4	55	-6
CCc1sc(C(C)(C)C)cc1NC(C)=O	-9	-5	0
CC1CC(=O)Nc2ccccc2N1S(=O)(=O)c1ccc(F)cc1F (stereo unspecified)	-4	-1	2
N#C/C(=C\c1ccc(-c2ccc(C(F)(F)F)cc2[N+](=O)[O-])o1)S(=O)(=O)c1ccccc1	-9	30	15
COC(=O)CC1C=CS(=O)(=O)C1 (stereo unspecified)	-4	-21	-3
O=[N+]([O-])c1ccsc1Oc1ccc(Cl)cc1Cl	-7	24	-2
CSc1sc(C(=O)NC(=O)Nc2ccc(Cl)cc2)c2c1-c1nocc1CC2	-3	108*	-3
CC1(C)CC(=O)c2c(SCCOC(=O)Nc3ccc(OC(F)(F)F)cc3)sc(C#N)c2C1	-10	-19	-16
O=C(NCC1CCCO1)c1cccc2c1OCCCO2 (stereo unspecified)	-7	-28	-9
CC(C)(C)c1ccc(C(O)=C(C#N)C#N)cc1	-6	-6	-8
CCOC(=O)c1cnn(-c2ccccc2)c1NC(=O)Nc1cccc(Cl)c1	-7	-7	2
CCOC(=O)c1ccc(OS(=O)(=O)c2ccc(NC(C)=O)cc2)cc1	-14	74	6
N#C/C(=N\Nc1ccc(OC(F)(F)F)cc1)C(=O)c1ccsc1	-10	107*	-2
SMILES	rat GALR2 agon	S1P1 agonist	TLR4-MyD88 inh
N/C(=N\OC(=O)c1c(F)cccc1F)c1cccc(-n2cccc2)c1	-6	95*	2
COc1ccc([N+](=O)[O-])c(S(=O)(=O)c2ccc(Cl)cc2)n1	-13	104*	-8
CSC(NC(C(=O)O)c1ccccc1)=C(C#N)C#N (stereo unspecified)	-9	6	-3
CC(NC(=S)N/N=C/c1cc(Cl)cc(Cl)c1O)c1ccccc1 (stereo unspecified)	27*	-17	-51
Cc1onc(-c2ccccc2)c1CN1CCS(=O)(=O)CC1	-8	3	0
O=C(c1ccccc1)N1CCN(C(c2ccccc2)c2ccccc2)CC1	-7	27	2
Nc1ccc(C(=O)c2ccccc2C(=O)O)cc1[N+](=O)[O-]	-8	-5	2
Cn1c(-c2ccco2)n[nH]c1=S	-6	0	2
Cc1nc(-c2noc(-c3ccc(C(F)(F)F)cc3)n2)cs1	-6	14	5
COc1cc2c(cc1OC)CC(=O)OC2	-5	81*	10
C/C(=N\N=C(/N)SCc1cc(F)cc2c1OCOC2)c1ccc(C)nc1	-6	90*	-4
Cc1cc(/C(N)=N/OC(=O)c2ccno2)no1	-9	6	12
COC(=O)c1ccsc1N1C(=O)C=C(C)C1=O	-3	-9	8
NC(=O)N/N=C/c1ccc(-c2cc(C(F)(F)F)cc(C(F)(F)F)c2)s1	-6	98*	7
Cc1ccc(C(=O)/C=C/C(=O)O)c(C)c1F	-11	-34	-4
COc1ccc(/C(N)=N/OC(=O)c2ccccc2)cc1OC1CCCC1	-6	102*	3
COC(=O)c1cc(NC(=O)c2c(-c3c(Cl)cccc3Cl)noc2C)ccc1N1CCOCC1	-5	-1	0
Cc1c(C(=O)Sc2ccc(F)cc2F)sc2nc(C(F)(F)F)nn12	-7	-10	7
COC(=O)c1cc(OC)c(OC)cc1NC(=O)Nc1cc(Cl)cc(Cl)c1	-6	-9	0
O=C(CN1CCCCC1)Nc1cc(Cl)cc(Cl)c1	0	10	11
COc1ccc(C(=O)NNc2c([N+](=O)[O-])cc(C(F)(F)F)cc2[N+](=O)[O-])cc1	-4	61	-7
O=c1ccc(-c2ccncc2)n[nH]1	23*	-9	-3
